Data on 26 molecules can be found in PubChem BioAssay (Tox21).

Values without a mark were called inactive. Inconclusive results are not listed. The source made the active and inactive calls. Unless noted, calls follow the shape of the dose curve; as a rule, active = well fitted curve in the direction sought with a large enough effect in the repeat runs; inconclusive = weak or mixed curves; inactive = no such curve, though single readings can be large; an effect the other way counts as inactive or inconclusive.

In assay [1] the target is Thyrotropin receptor (Homo sapiens) (UniProt P16473). Put plainly: qHTS assay to identify small molecule agonists of the thyroid stimulating hormone receptor (TSHR) signaling pathway (AID 1224843; calls by dose curve; also: nearly all actives have a fitted effect of over 45% in size). The procedure, abridged:
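Steps: seed 800 TSHR-HEK293 cells per well; add test compound and hold 30 min at ambient temperature; dispense cAMP-d2 then anti-cAMP cryptate; incubate 1 h at ambient; measure fluorescence intensity.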
For orientation: Quantitative high-throughput screening tests each substance at several concentrations.

The nature of assay [2]: qHTS assay to identify small molecule agonists of the hypoxia (HIF-1) signaling pathway - cell viability counter screen (AID 1224844; calls by dose curve; also: nearly all actives have a fitted effect of over 50% in size). The procedure, abridged: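 Luminescent ATP content (CellTiter-Glo, 30 min, room temperature) served as the viability measure in HRE-bla ME-180 cells exposed to compounds for 17 hrs in low-serum medium (0.5% dialyzed FBS).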
A short description of assay [3]: qHTS assay to identify small molecule agonists of H2AX (AID 1224845; active = well fitted activation curve with a large enough effect in the signal ratio in the repeat runs, not every such curve was filed as active; the % refers to the signal ratio). The procedure, abridged: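 Wild-type CHO-K1 cells, plated overnight, exposed 3hr at 37C to 15 concentrations (0.76% DMSO final). Lysed, then HTRF anti-pH2AX (S139) cryptate and anti-H2AX-d2 antibodies, 24 hr room temperature; 665/620 nm emission read.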
The nature of assay [4]: qHTS assay to identify small molecule agonists of the hypoxia (HIF-1) signaling pathway (AID 1224846; active = well fitted activation curve with a large enough effect in the signal ratio in the repeat runs, not every such curve was filed as active; the % refers to the signal ratio). The procedure, abridged: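 Measured by blue/green FRET after loading CCF4-AM: beta-lactamase expressed from a hypoxia response element in ME-180 cells. Test agents were delivered in DMSO and left 17 hrs; cells had been plated 5 hrs earlier in low-serum (0.5% dialyzed FBS) medium.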

Assay [5] can be described thus: qHTS RealTime-Glo MT Cell Viability Assay in HepG2 cells - 24 hour (AID 1224867). Also: nearly all actives have a fitted effect of over 50% in size. The procedure, abridged: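 Luminescence read-out: viable HepG2 cells reduce a prosubstrate to a NanoLuc substrate, giving a signal proportional to live cell number. Reads taken at 0, 8, 16, 24, 32 and 40 h of compound exposure at 37 C.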
A short description of assay [6]: qHTS RealTime-Glo MT Cell Viability Assay in HEK293 cells - 32 hour (AID 1224868). Also: nearly all actives have a fitted effect of over 50% in size. Also: potency is read from the fitted curve at half-maximal effect. As to activity change, negative = cytotoxic: top concentration of the series differs between compounds. The procedure, abridged:
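Nonlytic real-time viability readout: viable cells convert prosubstrate to NanoLuc substrate, giving luminescence proportional to live cell number. HEK293, 600 cells/well, compound added after 5 h, continuous culture at 37 C.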

Assay [7] can be described thus: A CellTox Green Cytotoxicity Assay to monitor cytotoxicity in HEK293 cells - 0 hour (AID 1224869). Also: nearly all actives have a fitted effect of over 50% in size. The procedure, abridged:
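Each value comes from one timepoint of a single continuous run in which HEK293 cells with CellTox Green were exposed to compound for up to 40 h at 37 C, dye fluorescence rising with cell death.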

Assay [8] is described as follows: qHTS assay to identify small molecule agonists of H2AX - cell viability counter screen (AID 1224847; calls by dose curve; also: top concentration of the series differs between compounds; nearly all actives have a fitted effect of over 30% in size). The procedure, abridged: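 We seed wild-type CHO-K1 cells overnight, treat them for 3 hr at 37C with compounds in 15-concentration series, and quantify remaining viability by CellTiter-Glo luminescence.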
The nature of assay [9]: qHTS assay to identify small molecule antagonists of the estrogen related receptor (ERR) signaling pathway from Tox21 library (AID 1224848). Also: nearly all actives have a fitted effect of over 50% in size. Also: potency is read from the fitted curve at half-maximal effect. The procedure, abridged: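 Luminescent reporter read-out (ONE-Glo) from NTP's ERR cell line after 18 h treatment at 37 C with DMSO-dissolved Tox21 compounds; cells pre-plated 6 h beforehand at 2,000 per well.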
Assay [10] in a line: qHTS assay to identify small molecule agonists of the estrogen related receptor (ERR) signaling pathway from Tox21 library (AID 1224849; calls by dose curve; also: nearly all actives have a fitted effect of over 15% in size). The note with it: ERR reporter cell line, ONE-Glo luciferase, 18 h; at 92.4 µM (top of the series) unless noted. The procedure, abridged:
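We plated ERR reporter cells, waited 6 h, added compounds in DMSO by pin tool and incubated them 18 h at 37 C. ONE-Glo was then added and luminescence read after 30 min.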
% is scaled to controls: 0 for no effect and ±100 for the full control effect.

Thyrotropin receptor (Homo sapiens), sequence (P16473 whole entry, looked up): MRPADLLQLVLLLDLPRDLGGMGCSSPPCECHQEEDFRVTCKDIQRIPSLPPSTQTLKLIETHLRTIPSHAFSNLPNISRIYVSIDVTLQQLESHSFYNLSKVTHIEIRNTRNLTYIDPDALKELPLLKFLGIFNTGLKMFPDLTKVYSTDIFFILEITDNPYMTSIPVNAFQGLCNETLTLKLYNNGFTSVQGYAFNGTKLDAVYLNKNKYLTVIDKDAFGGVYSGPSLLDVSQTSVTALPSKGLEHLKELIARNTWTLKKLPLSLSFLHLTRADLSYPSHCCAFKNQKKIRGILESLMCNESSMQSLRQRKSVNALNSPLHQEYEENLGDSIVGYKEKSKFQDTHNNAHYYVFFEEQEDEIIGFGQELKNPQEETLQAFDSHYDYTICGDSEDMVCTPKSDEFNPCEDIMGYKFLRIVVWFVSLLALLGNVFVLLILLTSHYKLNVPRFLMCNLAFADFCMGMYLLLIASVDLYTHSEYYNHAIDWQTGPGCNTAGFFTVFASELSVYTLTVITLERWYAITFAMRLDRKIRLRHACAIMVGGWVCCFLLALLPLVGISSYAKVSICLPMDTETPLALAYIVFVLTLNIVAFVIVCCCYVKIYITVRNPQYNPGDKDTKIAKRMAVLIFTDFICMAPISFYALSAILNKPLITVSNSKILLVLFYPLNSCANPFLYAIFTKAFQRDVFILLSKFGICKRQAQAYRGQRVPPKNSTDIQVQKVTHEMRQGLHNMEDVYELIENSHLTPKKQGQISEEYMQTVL

Regarding `CC(C)COC(=O)c1ccccc1O`, the result in assay [1], in [3], in assay [4] and in [5] was inactive. The Potency result in assay [2], in assay [6] and in assay [7] was “inactive” in each case.
For `CCCCCOC(=O)Nc1nc(=O)n([C@@H]2O[C@H](C)[C@@H](O)[C@H]2O)cc1F`, the molecule was classed as inactive in [1], in assay [3], in assay [4] and in assay [5]. In addition, the Potency entry in assay [2] and in assay [7] was “inactive” throughout.
Regarding `COc1cccc(OC)c1`, the molecule was classed as inactive in assay [1], in assay [3], in assay [4] and in assay [5]. Moreover, the Potency result in [2], in assay [6] and in [7] was “inactive” in each case.
In the case of `Cc1nccn1CC1CCc2c(c3ccccc3n2C)C1=O` (stereo not given), the call in assay [1], in [3] and in assay [5] was inactive. Moreover, the Potency entry in [2], in assay [8], in [6] and in assay [7] was “inactive” throughout.
In the case of `FC(F)(F)C(F)(F)C(F)(F)C(F)(F)C(F)(F)C(F)(F)C(F)(F)C(F)(F)C(F)(F)C(F)(F)F`, the activation is 1.03% [at 8.39 µM] in assay [1] and -1.11% [at 7.01 µM] in assay [4]. In addition, the values for the activity change, negative = cytotoxicity in assay [2] and in assay [5] were -0.544% [at 6.97 µM] and -0.167% [at 6.97 µM], respectively. Also, the activation (H2AX phosphorylation) in [3] is -0.945% [at 14 µM]. In addition, the activity change, negative = cytotoxic in assay [6] was -3.25% [at 6.97 µM]. For the same molecule, in assay [7], the cytotoxicity was -6.11% [at 6.97 µM].
On to `CN(C)CCn1nnnc1SCC1=C(C(=O)O)N2C(=O)[C@@H](NC(=O)Cc3csc(N)n3)[C@H]2SC1`, for which the molecule was called inactive in assay [1], in assay [3] and in assay [5]. The Potency result in assay [2], in assay [8], in assay [6] and in assay [7] was “inactive” throughout.
Take `O=[N+]([O-])c1ccc(CCO)cc1`: the call in assay [1], in assay [3], in assay [4] and in [5] was inactive. Besides, the Potency result in assay [2], in [6] and in assay [7] was “inactive” throughout.
As for `CC(C)[C@H](N)C(=O)OCCOCn1cnc2c(=O)[nH]c(N)nc21`, the molecule was classed as inactive in [1], in assay [3], in assay [4] and in assay [5]. The Potency entry in assay [2], in [6] and in assay [7] was “inactive” throughout.
Turning to `C=CCSCC1Nc2cc(Cl)c(S(N)(=O)=O)cc2S(=O)(=O)N1` (stereo not given), the outcome in assay [1], in assay [3], in assay [4] and in assay [5] was inactive. For the same molecule, the Potency result in assay [2], in assay [6] and in assay [7] was “inactive” throughout.
On to `CCn1c(=O)c2c(nc(/C=C/c3ccc(OC)c(OC)c3)n2C)n(CC)c1=O`, for which the result in assay [1], in [3], in assay [4] and in [5] was inactive. For the same molecule, the Potency entry in assay [2] and in assay [7] was “inactive” each time. Further, the figures for the Potency in [9] and in assay [6] were 21.1 µM (active) and 1.69 µM (active), respectively. The activity change, positive = activation in assay [10] was -35.7% [at 42.5 µM].
Regarding `COc1ccc(N=[N+]([O-])c2ccc(OC)cc2)cc1`, the outcome in [1], in assay [3], in assay [4] and in assay [5] was inactive. Also, the Potency result in assay [2], in assay [6] and in assay [7] was “inactive” in each case.
In the case of `Cn1cnc2c(=O)[nH]c(N)nc21`, the call in assay [1], in assay [3], in assay [4] and in assay [5] was inactive. Further, the Potency entry in [2], in assay [6] and in [7] was “inactive” throughout.
Consider `OCCN1C[C@H](O)[C@@H](O)[C@H](O)[C@H]1CO`, for which the molecule was called inactive in assay [1], in assay [3], in assay [4] and in assay [5]. Further, the Potency result in assay [2], in assay [6] and in assay [7] was “inactive” in each case.
Regarding `C[C@H]1O[C@@H](n2cc(F)c(=O)[nH]c2=O)[C@H](O)[C@@H]1O`, the result in [1], in assay [3] and in [5] was inactive. The Potency result in [2], in assay [8], in assay [9], in assay [6] and in assay [7] was “inactive” in each case. In addition, the activity change, positive = activation in assay [10] is 2.35% [at 42.5 µM].
Turning to `COc1nc(C)nc(N)n1`, the molecule was called inactive in [1], in assay [3], in [4] and in assay [5]. Moreover, the Potency result in [2], in assay [6] and in assay [7] was “inactive” throughout.
Consider `C[C@H](O)C(=O)Nc1c(I)c(C(=O)NC(CO)CO)c(I)c(C(=O)NC(CO)CO)c1I`, for which the outcome in [1], in [3] and in [5] was inactive. The Potency result in assay [2], in [8], in assay [6] and in assay [7] was “inactive” each time.
Take `CCCCc1ccc(N)cc1`: the call in assay [1], in assay [3], in assay [4] and in assay [5] was inactive. The Potency entry in assay [2] and in assay [7] was “inactive” throughout.
Consider `NC(=O)c1c(Cl)cccc1Cl`, for which the molecule was classed as inactive in assay [1], in assay [3], in assay [4] and in assay [5]. Also, the Potency entry in assay [2], in assay [9], in [6] and in assay [7] was “inactive” each time. Further, the activity change, positive = activation in [10] was -1.3%.
In the case of `NS(=O)(=O)c1cc2c(cc1C(F)(F)F)NC(Cc1ccccc1)NS2(=O)=O` (stereo not given), the molecule was classed as inactive in assay [1], in assay [3] and in assay [5]. Further, the Potency result in assay [2], in assay [8], in [6] and in assay [7] was “inactive” in each case.
In the case of `CCCC(=O)O[C@]1(C(=O)CCl)[C@@H](C)C[C@H]2[C@@H]3CCC4=CC(=O)C=C[C@]4(C)[C@@]3(F)C(=O)C[C@@]21C`, the molecule was called inactive in [1], in assay [3] and in assay [5]. In addition, the Potency entry in [2], in assay [8], in [6] and in assay [7] was “inactive” throughout.
For the molecule `NC(N)=NS(=O)(=O)c1ccc(N)cc1`, the molecule was called inactive in [1], in assay [3] and in assay [5]. In addition, the Potency entry in assay [2], in [8], in [6] and in assay [7] was “inactive” throughout.
For `NC(=O)c1ncn([C@@H]2O[C@H](CO)[C@@H](O)[C@H]2O)c1N`, the molecule was called inactive in assay [1], in [3], in assay [4] and in [5]. Also, the Potency result in assay [2], in [6] and in [7] was “inactive” each time.
Turning to `C=C(C)C1CC=C(C)C(O)C1` (stereo not given), the outcome in assay [1], in assay [3], in assay [4] and in [5] was inactive. The Potency entry in [2], in assay [9], in assay [6] and in assay [7] was “inactive” in each case. Further, in [10], the activity change, positive = activation is 2.44%.
As to `CSc1ccc(C=O)cc1`, the outcome in [1], in assay [3] and in assay [5] was inactive. Further, the Potency entry in assay [2], in assay [8], in assay [6] and in assay [7] was “inactive” each time.
In the case of `CCOC(=O)[C@H](CCc1ccccc1)N[C@@H](C)C(=O)N1CCC[C@H]1C(=O)O`, the call in assay [1], in assay [3] and in [5] was inactive. For the same molecule, the Potency result in assay [2], in assay [8], in [9], in assay [6] and in assay [7] was “inactive” each time. Further, the activity change, positive = activation in [10] is 3.79% [at 42.5 µM].
Regarding `CC(C)CCCCCCN`, the molecule was called inactive in assay [1], in assay [3], in assay [4] and in [5]. Also, the Potency entry in assay [2], in [6] and in [7] was “inactive” each time.
